We go through 14 molecules from PubChem BioAssay AID435017 (Vanderbilt High Throughput Screening Facility, 2010).

The structures appear in SMILES notation. Results with a measured potency or affinity are listed apart. Unmarked numbers belong to inactive results.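 How the source made its calls: active means compounds with a dose-dependent response across tested concentrations; inactive means the rest.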

The target of this experiment is ATP-sensitive inward rectifier potassium channel 1 (Homo sapiens) (UniProt P48048). Put plainly: Kir1.1 channel inhibitor analog potency – cell-based, thallium flux, analog library, SAR follow-up (AID 435017). The note with it: Tet-inducible ROMK, thallium flux fluorescence; series mostly up to 10 µM; normalised thallium flux, lower = inhibition: at the top concentration.
Chain of ATP-sensitive inward rectifier potassium channel 1 (Homo sapiens) (P48048 whole entry, looked up): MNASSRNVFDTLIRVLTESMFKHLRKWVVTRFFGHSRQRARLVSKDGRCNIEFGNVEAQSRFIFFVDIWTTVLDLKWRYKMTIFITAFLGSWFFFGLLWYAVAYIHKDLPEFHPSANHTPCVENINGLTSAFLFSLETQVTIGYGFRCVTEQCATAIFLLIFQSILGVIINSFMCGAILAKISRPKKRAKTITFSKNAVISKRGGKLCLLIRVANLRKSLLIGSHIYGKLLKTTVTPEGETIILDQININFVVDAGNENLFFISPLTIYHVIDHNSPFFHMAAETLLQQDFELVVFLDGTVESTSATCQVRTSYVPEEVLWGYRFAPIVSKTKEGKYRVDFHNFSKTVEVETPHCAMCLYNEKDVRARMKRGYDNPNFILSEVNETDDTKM
For `O=[N+]([O-])c1ccc(CN2CCOCCOCCN(Cc3ccc([N+](=O)[O-])cc3[N+](=O)[O-])CCOCC2)c([N+](=O)[O-])c1`, the “normalised thallium flux, lower = inhibition” value is 78.6%.

Regarding `COCCN(CCOC)Cc1ccc([N+](=O)[O-])cc1`, the “normalised thallium flux, lower = inhibition” value is 71% [at 100 µM].

On to `CS(=O)(=O)c1ccc(CN2CCOCCOCCN(Cc3ccc(S(C)(=O)=O)cc3)CCOCC2)cc1`, for which the “normalised thallium flux, lower = inhibition” value is 68% [at 100 µM].

For `O=C(c1ccc([N+](=O)[O-])cc1)N1CCOCCOCCN(C(=O)c2ccc([N+](=O)[O-])cc2)CCOCC1`, the “normalised thallium flux, lower = inhibition” value was 80.9%.

`O=[N+]([O-])c1ccc(CN2CCOCCOCCN(Cc3ccc([N+](=O)[O-])cc3Cl)CCOCC2)c(Cl)c1`: the “normalised thallium flux, lower = inhibition” value is 52% [at 100 µM].

Turning to `O=[N+]([O-])c1cccc(CN2CCOCCOCCN(Cc3cccc([N+](=O)[O-])c3)CCOCC2)c1`, the “normalised thallium flux, lower = inhibition” value is 11% [at 100 µM].

Take `Fc1ccc(CN2CCOCCOCCN(Cc3ccc(F)c(F)c3)CCOCC2)cc1F`: the “normalised thallium flux, lower = inhibition” value is 20% [at 100 µM].

In the case of `O=[N+]([O-])c1ccc2nc(COCc3nc4ccccc4[nH]3)[nH]c2c1`, the “normalised thallium flux, lower = inhibition” value was 89% [at 3.33 µM].

For the molecule `O=C(Nc1ccc([N+](=O)[O-])cc1)N1CCOCCOCCN(C(=O)Nc2ccc([N+](=O)[O-])cc2)CCOCC1`, the “normalised thallium flux, lower = inhibition” value was 80.7%.

With `CN(C)S(=O)(=O)c1ccc2nc(COCc3nc4ccc(S(=O)(=O)N(C)C)cc4[nH]3)[nH]c2c1`, the “normalised thallium flux, lower = inhibition” value is 89%.

Consider `O=S(=O)(c1ccc(CN2CCOCCOCCN(Cc3ccc(S(=O)(=O)C(F)(F)F)cc3)CCOCC2)cc1)C(F)(F)F`, for which the “normalised thallium flux, lower = inhibition” value is 65% [at 100 µM].

With `O=[N+]([O-])c1ccc(S(=O)(=O)N2CCOCCOCCN(S(=O)(=O)c3ccc([N+](=O)[O-])cc3)CCOCC2)cc1`, the “normalised thallium flux, lower = inhibition” value is 87.3%.

As to `c1ccc2[nH]c(COCc3nc4ccccc4[nH]3)nc2c1`, the “normalised thallium flux, lower = inhibition” value is 89%.

For `Fc1ccc2nc(COCc3nc4ccc(F)cc4[nH]3)[nH]c2c1`, the “normalised thallium flux, lower = inhibition” value is 84%.
